Among the test systems are SR leukemia; RPMI-8226 leukemia; OVCAR-8 ovarian; OVCAR-5 ovarian; OVCAR-4 ovarian; SK-OV-3 ovarian; IGROV1 ovarian; OVCAR-3 ovarian; HS 578T breast; NCI/ADR-RES ovarian; T-47D breast; BT-549 breast; MDA-MB-435 melanoma; SW-620 colon; MCF7 breast; HCT-116 colon; HCC-2998 colon; KM12 colon.
Common to all, as to assay: NCI-60 one-dose screen, 48 h (100 = growth as untreated, 0 = no growth, -100 = all killed)
Holding throughout (conditions): 10 µM

Growth data for nine compounds are collected here from PubChem BioAssay (NCI).

Each structure is given as a SMILES string. This is part of a sample that, as a whole, favours compounds with a hit. Of some 83,000 tested, about 20% had one in any assay.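 Each cell line was grown in a 96-well plate and treated with one concentration of compound for 48 hours. Values below 10 were considered active.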 A number with no mark means an inactive call. The source made the active and inactive calls.

Consider `CC(C)/C(=N/O)c1ccccc1`, for which the growth with SR leukemia is 107%; with RPMI-8226 leukemia it was 111%; with OVCAR-8 ovarian, 110%; in the assay with OVCAR-5 ovarian, 103%; in the assay on OVCAR-4 ovarian, 111%; with SK-OV-3 ovarian, 122%. The growth in the assay on IGROV1 ovarian was 118%; in the assay on OVCAR-3 ovarian it was 130%; in the assay with HS 578T breast, 118%; in the assay on NCI/ADR-RES ovarian, 107%; with T-47D breast, 114%; in the assay with BT-549 breast, 111%. The growth was 107% in the assay on MDA-MB-435 melanoma; 114% with SW-620 colon; 107% in the assay on MCF7 breast; 109% with HCT-116 colon; 106% in the assay with HCC-2998 colon; 117% with KM12 colon.
As for `Cc1cc(C)c2c(Nc3ncnc4c3sc3nc(C)cc(C)c34)n[nH]c2n1`, the growth was 94% in the assay on SR leukemia; 98.9% with RPMI-8226 leukemia; 97.8% in the assay on OVCAR-8 ovarian; 95.2% with OVCAR-5 ovarian; 86.3% with OVCAR-4 ovarian; 106% in the assay on SK-OV-3 ovarian. Moreover, the growth was 120% in the assay with IGROV1 ovarian; 101% in the assay on OVCAR-3 ovarian; 105% in the assay with HS 578T breast; 100% in the assay with NCI/ADR-RES ovarian; 89.8% with T-47D breast; 101% in the assay on BT-549 breast. In addition, the growth with MDA-MB-435 melanoma is 98.7%; in the assay with SW-620 colon, 101%; with MCF7 breast it was 103%; in the assay on HCT-116 colon, 103%; with HCC-2998 colon, 113%; in the assay with KM12 colon it was 111%.
`O=C(c1ccc(Cl)cc1)c1no[n+]([O-])c1C(=O)c1ccc(Cl)cc1`: the growth in the assay with SR leukemia was -18.5% (active); in the assay with RPMI-8226 leukemia, 35.5%; in the assay on OVCAR-8 ovarian, 30.1%; with OVCAR-5 ovarian, 105%; in the assay on OVCAR-4 ovarian, 92.5%; in the assay on SK-OV-3 ovarian, 105%. The growth in the assay on IGROV1 ovarian is -35.8% (active); with OVCAR-3 ovarian it was 43.2%; with HS 578T breast, 109%; in the assay with NCI/ADR-RES ovarian it was 82.7%; in the assay on T-47D breast, 89.6%; in the assay on BT-549 breast, 98.7%. In addition, the growth was 89.8% with MDA-MB-435 melanoma; 44.2% in the assay on SW-620 colon; 92.1% in the assay on MCF7 breast; 49% in the assay on HCT-116 colon; 113% with HCC-2998 colon; 88.5% with KM12 colon.
Turning to `COc1cc(CSc2nc3ccc(Cl)cc3c(=O)n2-c2ccccc2)cc(OC)c1OC`, the growth in the assay with SR leukemia was 45.6%; in the assay on RPMI-8226 leukemia, 105%; in the assay on OVCAR-8 ovarian it was 84.3%; in the assay with OVCAR-5 ovarian, 84.7%; in the assay with OVCAR-4 ovarian, 81.7%; in the assay on SK-OV-3 ovarian it was 94.4%. Further, the growth with IGROV1 ovarian was 72.5%; in the assay on OVCAR-3 ovarian it was 77.8%; with HS 578T breast it was 90.3%; with NCI/ADR-RES ovarian it was 75.5%; in the assay on T-47D breast, 71%; with BT-549 breast it was 92.8%. For the same compound, the growth in the assay on MDA-MB-435 melanoma is 24.4%; with SW-620 colon, 79.7%; in the assay on MCF7 breast, 76.9%; in the assay on HCT-116 colon, 61.8%; in the assay with HCC-2998 colon, 80%; in the assay with KM12 colon it was 49.8%.
`NC1CCC(Nc2nc(NCc3ccc(-c4ccccc4O)nc3)c3ncn(C4CCCC4)c3n2)CC1` (configuration not stated): the growth in the assay on SR leukemia was -41.3% (active); with RPMI-8226 leukemia, -28% (active); in the assay on OVCAR-8 ovarian, 7.26% (active); in the assay on OVCAR-5 ovarian, 19.3%; in the assay with OVCAR-4 ovarian, 6.5% (active); in the assay on SK-OV-3 ovarian it was 8.5% (active). The growth in the assay with IGROV1 ovarian is 8.35% (active); with OVCAR-3 ovarian, -6.34% (active); in the assay on HS 578T breast, 8.94% (active); in the assay on NCI/ADR-RES ovarian it was 10.3%; in the assay on T-47D breast, -34.2% (active); in the assay on BT-549 breast, -28% (active). Also, the growth with MDA-MB-435 melanoma was -81.5% (active); in the assay with SW-620 colon, 0.393% (active); with MCF7 breast it was -62.4% (active); with HCT-116 colon, -55.8% (active); with HCC-2998 colon it was -73.3% (active); with KM12 colon, -16.2% (active).
On to `O=C(c1ccccc1)C(Nc1ccccc1)c1ccccc1` (configuration not stated), for which the growth is 96.2% in the assay on SR leukemia; 84.8% in the assay with RPMI-8226 leukemia; 87% in the assay with OVCAR-8 ovarian; 93.3% in the assay with OVCAR-5 ovarian; 92.3% in the assay with OVCAR-4 ovarian; 96.9% in the assay on SK-OV-3 ovarian. Moreover, the growth was 75.9% in the assay with IGROV1 ovarian; 97.1% in the assay on OVCAR-3 ovarian; 95.1% in the assay with HS 578T breast; 93.1% in the assay on NCI/ADR-RES ovarian; 76.5% in the assay on T-47D breast; 94.4% in the assay on BT-549 breast. Besides, the growth with MDA-MB-435 melanoma was 102%; in the assay with SW-620 colon, 97.6%; in the assay with MCF7 breast, 101%; in the assay on HCT-116 colon, 87.1%; with HCC-2998 colon it was 101%; in the assay on KM12 colon, 93.4%.
As for `C=CCn1ccc(=O)nc1SC`, the growth in the assay on SR leukemia is 112%; in the assay on RPMI-8226 leukemia, 108%; with OVCAR-8 ovarian it was 100%; in the assay with OVCAR-5 ovarian, 109%; in the assay with OVCAR-4 ovarian, 106%; in the assay on SK-OV-3 ovarian, 105%. The growth in the assay on IGROV1 ovarian was 120%; with OVCAR-3 ovarian, 113%; in the assay with HS 578T breast it was 106%; in the assay with NCI/ADR-RES ovarian it was 104%; in the assay with T-47D breast, 97.2%; in the assay with BT-549 breast it was 105%. The growth in the assay with MDA-MB-435 melanoma was 108%; with SW-620 colon, 103%; with MCF7 breast it was 100%; with HCT-116 colon it was 112%; in the assay on HCC-2998 colon, 103%; in the assay with KM12 colon, 104%.
In the case of `COCCNCC(O)Cn1c2ccc(Cl)cc2c2cc(Cl)ccc21` (configuration not stated), the growth in the assay with SR leukemia is -19.9% (active); with RPMI-8226 leukemia it was -36.9% (active); in the assay on OVCAR-8 ovarian it was -69.9% (active); in the assay with OVCAR-5 ovarian it was -79.1% (active); with OVCAR-4 ovarian, -97.3% (active); in the assay on SK-OV-3 ovarian, 52.7%. The growth was -38% (active) in the assay on IGROV1 ovarian; -46.3% (active) with OVCAR-3 ovarian; -12.3% (active) in the assay on HS 578T breast; -6.15% (active) in the assay with NCI/ADR-RES ovarian; -15.8% (active) in the assay on T-47D breast; 11.2% in the assay with BT-549 breast. In addition, the growth is -83.1% (active) with MDA-MB-435 melanoma; 2.98% (active) in the assay on SW-620 colon; -64.8% (active) in the assay on MCF7 breast; -5.18% (active) in the assay with HCT-116 colon; -30.1% (active) with HCC-2998 colon; 10.9% in the assay on KM12 colon.
As to `N#C/C(=C\N1C(=O)/C(=C/c2cccc([N+](=O)[O-])c2)SC1=S)c1nc2ccccc2s1`, the growth in the assay with SR leukemia was 73.4%; in the assay with RPMI-8226 leukemia it was 60.4%; in the assay on OVCAR-8 ovarian, 94.7%; in the assay on OVCAR-5 ovarian, 102%; in the assay on OVCAR-4 ovarian, 61.4%; with SK-OV-3 ovarian, 77.7%. Further, the growth is 83.7% with IGROV1 ovarian; 90.4% in the assay with OVCAR-3 ovarian; 95.9% in the assay with HS 578T breast; 94.1% in the assay with NCI/ADR-RES ovarian; 54.7% in the assay on T-47D breast; 78.3% in the assay on BT-549 breast. Moreover, the growth with MDA-MB-435 melanoma was 76.2%; with SW-620 colon it was 105%; in the assay on MCF7 breast, 70.9%; with HCT-116 colon, 81.6%; with HCC-2998 colon it was 100%; with KM12 colon it was 81.3%.
